Source: the supplement of paper PMC10849652
Targets with a hit are over-represented here; the source holds about 7,900 in all. About 0.6% of all pairs of compound and target were hits. Values without a mark were called inactive.

Legend:
Experiment in all cases: log2 fold change, soluble protein after heating vs DMSO (PISA); higher = thermal stabilisation; K562 cells, 10 uM, 30 min; active = over 0.2 and 3.5 SD of the protein, either way, in both replicates (recomputed)
bafetinib = compound: Cc1ccc(NC(=O)c2ccc(CN3CC[C@H](N(C)C)C3)c(C(F)(F)F)c2)cc1Nc1nccc(-c2cncnc2)n1 [bafetinib]
How it was run: (§1)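 K562 cells at 2×10^6 cells/mL were treated for 30 min with 10 μM compound, and aliquots were heated for 3 min over 48°C-58°C before pooling. Extraction used PBS with 0.5% NP-40 at 4°C, and soluble protein was the supernatant after 21,000xg for 90 min, measured by TMTpro 16plex LC-MS/MS with channel sums equalised. Thermal stability values, relative to control samples and from duplicates, are log2 fold changes.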

nilotinib = compound: Cc1cn(-c2cc(NC(=O)c3ccc(C)c(Nc4nccc(-c5cccnc5)n4)c3)cc(C(F)(F)F)c2)cn1 [nilotinib]
How it was run: as §1

[1] = compound: Cc1nc(Nc2n[nH]c3c2CN(C(=O)N[C@H](CN(C)C)c2ccccc2)C3(C)C)c2sccc2n1
How it was run: as §1

[2] = compound: Cc1ncc(-c2ccnc(Nc3ccc(S(C)(=O)=O)cc3)n2)n1C(C)C
How it was run: as §1

[3] = compound: Cn1cc(-c2ccc3c(c2)CCN3C(=O)Cc2cccc(C(F)(F)F)c2)c2c(N)ncnc21
How it was run: as §1

[4] = compound: Cn1cc(-c2ccc3nnc(C(F)(F)c4ccc5ncccc5c4)n3n2)cn1
How it was run: as §1

mubritinib = compound: FC(F)(F)c1ccc(/C=C/c2nc(COc3ccc(CCCCn4ccnn4)cc3)co2)cc1 [mubritinib]
How it was run: as §1

[5] = compound: NC(=O)c1cnc(N[C@@H]2CCCC[C@@H]2N)nc1Nc1cccc(-n2nccn2)c1
How it was run: as §1

[6] = compound: NC1(c2ccc(-c3nc4ccn5c(=O)[nH]nc5c4cc3-c3ccccc3)cc2)CCC1
How it was run: as §1

citarinostat = compound: O=C(CCCCCCNC(=O)c1cnc(N(c2ccccc2)c2ccccc2Cl)nc1)NO [citarinostat]
How it was run: as §1

silmitasertib = compound: O=C(O)c1ccc2c(c1)nc(Nc1cccc(Cl)c1)c1ccncc12 [silmitasertib]
How it was run: as §1

[7] = compound: O=C1NC(=O)C(c2cnc3ccccn23)=C1c1cn2c3c(cc(F)cc13)CN(C(=O)N1CCCCC1)CC2
How it was run: as §1

[8] = compound: c1cc(OCCN2CCCCC2)cc(-c2n[nH]c3ccc(-c4nnc[nH]4)cc23)c1
How it was run: as §1

dasatinib = compound: Cc1nc(Nc2ncc(C(=O)Nc3c(C)cccc3Cl)s2)cc(N2CCN(CCO)CC2)n1 [dasatinib]
How it was run: as §1

tipifarnib = compound: Cn1cncc1[C@@](N)(c1ccc(Cl)cc1)c1ccc2c(c1)c(-c1cccc(Cl)c1)cc(=O)n2C [tipifarnib]
How it was run: as §1

[9] = compound: NC(=O)Nc1cc(-c2cccc(F)c2)sc1C(=O)N[C@H]1CCCNC1
How it was run: as §1

[10] = compound: NCC(=O)Nc1ccc(-n2nc(C(F)(F)F)cc2-c2ccc3c(ccc4ccccc43)c2)cc1
How it was run: as §1

entinostat = compound: Nc1ccccc1NC(=O)c1ccc(CNC(=O)OCc2cccnc2)cc1 [entinostat]
How it was run: as §1

[11] = compound: Cc1cccc(CC(=O)N2CCc3c2ccc(-c2cn(C)c4ncnc(N)c24)c3F)n1
How it was run: as §1

vorinostat = compound: O=C(CCCCCCC(=O)Nc1ccccc1)NO [vorinostat]
How it was run: as §1

Sequence of UniProt Q9UJA2 (Q9UJA2 whole entry, looked up): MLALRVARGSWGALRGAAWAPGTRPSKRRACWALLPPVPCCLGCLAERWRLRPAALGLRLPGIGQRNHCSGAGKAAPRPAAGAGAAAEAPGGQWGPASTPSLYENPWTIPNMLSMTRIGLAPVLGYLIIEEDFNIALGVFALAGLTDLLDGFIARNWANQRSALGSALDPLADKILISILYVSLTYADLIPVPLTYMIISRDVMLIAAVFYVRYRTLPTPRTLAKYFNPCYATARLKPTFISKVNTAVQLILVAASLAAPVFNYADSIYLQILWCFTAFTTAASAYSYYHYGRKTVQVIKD
Sequence of UniProt P51795 (P51795 whole entry, looked up): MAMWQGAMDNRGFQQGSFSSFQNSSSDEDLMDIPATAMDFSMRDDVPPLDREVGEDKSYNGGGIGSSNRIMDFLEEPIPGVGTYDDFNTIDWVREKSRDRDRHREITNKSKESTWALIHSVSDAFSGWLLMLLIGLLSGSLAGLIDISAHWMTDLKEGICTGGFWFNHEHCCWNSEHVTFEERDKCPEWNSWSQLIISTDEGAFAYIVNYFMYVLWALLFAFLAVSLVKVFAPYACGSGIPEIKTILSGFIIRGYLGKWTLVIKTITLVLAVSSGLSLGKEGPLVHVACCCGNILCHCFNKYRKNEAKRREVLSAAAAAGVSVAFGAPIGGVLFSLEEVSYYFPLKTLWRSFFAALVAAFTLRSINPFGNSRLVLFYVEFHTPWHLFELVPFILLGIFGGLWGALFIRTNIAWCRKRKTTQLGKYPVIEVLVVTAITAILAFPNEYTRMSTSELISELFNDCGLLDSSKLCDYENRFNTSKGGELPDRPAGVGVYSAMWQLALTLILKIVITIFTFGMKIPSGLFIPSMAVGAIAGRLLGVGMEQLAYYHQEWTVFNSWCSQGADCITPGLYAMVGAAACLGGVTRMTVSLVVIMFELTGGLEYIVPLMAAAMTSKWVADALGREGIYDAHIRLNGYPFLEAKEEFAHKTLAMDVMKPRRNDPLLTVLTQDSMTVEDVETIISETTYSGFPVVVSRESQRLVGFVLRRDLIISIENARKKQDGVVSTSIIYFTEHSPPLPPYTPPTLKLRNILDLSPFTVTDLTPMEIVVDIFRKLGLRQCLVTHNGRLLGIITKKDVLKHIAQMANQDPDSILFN
Sequence of UniProt P48729 (P48729 whole entry, looked up): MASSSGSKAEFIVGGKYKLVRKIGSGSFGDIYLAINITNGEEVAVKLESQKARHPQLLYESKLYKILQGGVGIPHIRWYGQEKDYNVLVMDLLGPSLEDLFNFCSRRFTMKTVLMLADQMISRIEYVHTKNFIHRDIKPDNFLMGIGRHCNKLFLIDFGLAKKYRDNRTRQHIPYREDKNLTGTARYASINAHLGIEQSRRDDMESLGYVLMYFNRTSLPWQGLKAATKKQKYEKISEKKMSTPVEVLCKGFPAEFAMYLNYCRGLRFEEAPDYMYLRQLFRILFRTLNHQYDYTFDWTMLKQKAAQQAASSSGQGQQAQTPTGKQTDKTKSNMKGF
Sequence of UniProt Q69YH5 (Q69YH5 whole entry, looked up): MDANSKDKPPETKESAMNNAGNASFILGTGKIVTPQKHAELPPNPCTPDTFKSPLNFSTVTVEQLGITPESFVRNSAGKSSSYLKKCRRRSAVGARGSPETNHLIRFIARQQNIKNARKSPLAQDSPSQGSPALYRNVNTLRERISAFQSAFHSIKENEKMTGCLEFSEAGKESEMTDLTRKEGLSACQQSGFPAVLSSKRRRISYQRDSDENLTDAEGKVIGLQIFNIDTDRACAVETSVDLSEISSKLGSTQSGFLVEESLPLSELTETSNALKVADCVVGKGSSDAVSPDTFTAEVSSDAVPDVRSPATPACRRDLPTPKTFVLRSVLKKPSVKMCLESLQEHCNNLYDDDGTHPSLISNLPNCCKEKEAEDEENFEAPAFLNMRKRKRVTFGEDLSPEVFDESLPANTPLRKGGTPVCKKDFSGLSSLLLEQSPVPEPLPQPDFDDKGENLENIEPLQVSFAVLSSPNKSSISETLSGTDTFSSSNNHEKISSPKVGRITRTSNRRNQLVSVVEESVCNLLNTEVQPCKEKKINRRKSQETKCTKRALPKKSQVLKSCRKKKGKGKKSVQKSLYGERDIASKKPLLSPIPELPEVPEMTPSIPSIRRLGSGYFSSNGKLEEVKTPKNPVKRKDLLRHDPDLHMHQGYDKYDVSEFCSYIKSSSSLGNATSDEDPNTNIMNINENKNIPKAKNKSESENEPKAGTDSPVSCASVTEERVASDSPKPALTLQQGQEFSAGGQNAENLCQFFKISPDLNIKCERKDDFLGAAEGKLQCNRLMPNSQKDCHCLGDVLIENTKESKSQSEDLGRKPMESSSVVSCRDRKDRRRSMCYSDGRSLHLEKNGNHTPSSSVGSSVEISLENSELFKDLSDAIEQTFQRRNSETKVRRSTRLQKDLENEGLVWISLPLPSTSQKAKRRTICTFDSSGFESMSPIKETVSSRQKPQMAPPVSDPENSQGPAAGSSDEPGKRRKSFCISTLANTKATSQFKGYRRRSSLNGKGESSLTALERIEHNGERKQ
Sequence of UniProt Q9Y2V0 (Q9Y2V0 whole entry, looked up): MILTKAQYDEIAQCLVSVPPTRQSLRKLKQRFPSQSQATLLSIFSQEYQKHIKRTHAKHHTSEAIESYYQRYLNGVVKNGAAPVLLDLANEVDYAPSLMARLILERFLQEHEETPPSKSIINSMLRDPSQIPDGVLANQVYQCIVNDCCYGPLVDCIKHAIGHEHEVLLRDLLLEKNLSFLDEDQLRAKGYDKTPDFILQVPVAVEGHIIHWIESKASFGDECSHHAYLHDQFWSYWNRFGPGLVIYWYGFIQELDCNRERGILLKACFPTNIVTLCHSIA
Sequence of UniProt Q9UIB8 (Q9UIB8 whole entry, looked up): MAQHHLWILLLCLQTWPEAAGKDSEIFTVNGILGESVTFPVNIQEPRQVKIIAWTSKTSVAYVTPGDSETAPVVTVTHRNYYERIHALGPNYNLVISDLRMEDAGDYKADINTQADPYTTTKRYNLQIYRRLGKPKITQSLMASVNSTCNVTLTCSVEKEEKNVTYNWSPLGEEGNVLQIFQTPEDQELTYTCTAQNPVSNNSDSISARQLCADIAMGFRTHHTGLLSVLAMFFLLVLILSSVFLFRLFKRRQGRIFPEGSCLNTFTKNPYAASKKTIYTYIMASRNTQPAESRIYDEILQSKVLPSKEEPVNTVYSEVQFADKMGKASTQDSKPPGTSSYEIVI
Sequence of UniProt Q96GV9 (Q96GV9 whole entry, looked up): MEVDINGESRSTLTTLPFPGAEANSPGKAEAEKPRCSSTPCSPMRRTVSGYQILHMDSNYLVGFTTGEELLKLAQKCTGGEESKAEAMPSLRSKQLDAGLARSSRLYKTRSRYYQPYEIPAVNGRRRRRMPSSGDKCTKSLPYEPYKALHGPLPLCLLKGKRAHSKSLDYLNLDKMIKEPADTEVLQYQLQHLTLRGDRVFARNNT
Sequence of UniProt Q7Z4R8 (Q7Z4R8 whole entry, looked up): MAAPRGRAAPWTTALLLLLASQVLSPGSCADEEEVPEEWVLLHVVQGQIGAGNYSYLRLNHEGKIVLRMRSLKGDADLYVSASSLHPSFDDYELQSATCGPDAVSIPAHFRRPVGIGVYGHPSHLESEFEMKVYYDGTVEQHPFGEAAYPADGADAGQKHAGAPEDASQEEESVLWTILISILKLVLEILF
Sequence of UniProt P55211 (P55211 whole entry, looked up): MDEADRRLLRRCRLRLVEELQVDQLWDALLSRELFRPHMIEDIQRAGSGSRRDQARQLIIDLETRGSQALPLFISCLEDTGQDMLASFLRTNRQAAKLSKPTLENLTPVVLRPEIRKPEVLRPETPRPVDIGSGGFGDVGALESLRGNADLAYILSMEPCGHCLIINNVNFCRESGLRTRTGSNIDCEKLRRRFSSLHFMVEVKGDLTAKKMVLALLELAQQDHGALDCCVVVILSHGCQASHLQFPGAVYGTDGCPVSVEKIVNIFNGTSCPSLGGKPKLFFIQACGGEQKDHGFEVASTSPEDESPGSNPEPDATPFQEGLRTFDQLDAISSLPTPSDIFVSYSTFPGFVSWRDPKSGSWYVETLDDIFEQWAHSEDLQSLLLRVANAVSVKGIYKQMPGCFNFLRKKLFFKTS
Sequence of UniProt Q9BWU1 (Q9BWU1 whole entry, looked up): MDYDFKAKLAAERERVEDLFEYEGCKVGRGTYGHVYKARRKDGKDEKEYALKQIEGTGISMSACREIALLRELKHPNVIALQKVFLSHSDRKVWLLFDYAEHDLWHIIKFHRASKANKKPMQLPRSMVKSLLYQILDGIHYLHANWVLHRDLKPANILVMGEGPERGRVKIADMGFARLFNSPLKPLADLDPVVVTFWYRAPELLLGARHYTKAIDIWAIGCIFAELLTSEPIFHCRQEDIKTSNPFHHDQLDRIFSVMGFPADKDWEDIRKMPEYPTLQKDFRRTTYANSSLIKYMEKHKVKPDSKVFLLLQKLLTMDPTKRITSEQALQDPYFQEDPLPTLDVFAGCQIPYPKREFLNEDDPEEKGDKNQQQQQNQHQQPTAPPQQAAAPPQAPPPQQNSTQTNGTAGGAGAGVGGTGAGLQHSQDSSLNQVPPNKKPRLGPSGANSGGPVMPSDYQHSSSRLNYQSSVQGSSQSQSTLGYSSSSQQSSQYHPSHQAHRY
Sequence of UniProt Q5BKX5 (Q5BKX5 whole entry, looked up): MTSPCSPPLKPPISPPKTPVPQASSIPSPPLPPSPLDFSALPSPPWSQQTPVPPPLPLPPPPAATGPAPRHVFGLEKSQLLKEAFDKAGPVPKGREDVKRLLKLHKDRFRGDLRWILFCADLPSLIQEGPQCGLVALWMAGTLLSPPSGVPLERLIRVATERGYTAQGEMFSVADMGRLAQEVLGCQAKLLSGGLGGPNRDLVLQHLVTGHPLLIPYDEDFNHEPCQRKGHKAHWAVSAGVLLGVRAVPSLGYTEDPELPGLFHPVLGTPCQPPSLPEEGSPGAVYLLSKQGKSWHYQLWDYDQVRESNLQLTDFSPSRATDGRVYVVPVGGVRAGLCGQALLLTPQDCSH
Sequence of UniProt O75956 (O75956 whole entry, looked up): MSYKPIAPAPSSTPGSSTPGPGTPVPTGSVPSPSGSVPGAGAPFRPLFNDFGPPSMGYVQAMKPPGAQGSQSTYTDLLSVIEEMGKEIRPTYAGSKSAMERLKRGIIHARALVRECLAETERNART

Target	log2 fold change (bafetinib)	log2 fold change (nilotinib)	log2 fold change [1]	log2 fold change [2]	log2 fold change [3]	log2 fold change [4]	log2 fold change (mubritinib)	log2 fold change [5]	log2 fold change [6]	log2 fold change (citarinostat)	log2 fold change (silmitasertib)	log2 fold change [7]	log2 fold change [8]	log2 fold change (dasatinib)	log2 fold change (tipifarnib)	log2 fold change [9]	log2 fold change [10]	log2 fold change (entinostat)	log2 fold change [11]	log2 fold change (vorinostat)
CDK2AP2 (UniProt O75956)	0	0.04	0.028	-0.063	-0.022	-0.039	0.028	-0.05	0.14	0.009	-0.094	-0.062	-0.1							
C6orf120 (UniProt Q7Z4R8)	-0.145	-0.045	0.044	-0.048		-0.032				0.031			-0.141	0.029	0.026	0.068	-0.018	0.083		
C5orf30 (UniProt Q96GV9)								-0.191				-0.051			0.152					
CRTC3 (UniProt Q6UUV7)	-0.018				-0.002	-0.019	-0.168		-0.007		0.098	0.025			-0.302	-0.754 (active)	0.001	0.057		
CSNK1A1 isoform 3 (UniProt P48729)	0.224						0.055		-0.204		0				0.165					
C15orf41 (UniProt Q9Y2V0)					-0.097	-0.088		-0.046		0.07		0.023	-0.007	-0.357 (active)	-0.087	-0.076	-0.061	-0.01	-0.101	0.069
CFAP47 (UniProt Q6ZTR5)	0.034							0.022		-0.042		-0.025	-0.008	-0.117	0.047		-0.024			
CRLS1 (UniProt Q9UJA2)		0.01	-0.064	0.056	-0.002		0.007		0.027	0.012	0.017		-0.051	0.101	-0.138	0.323 (active)	0.06	0.151	0.012	-0.005
CD84 (UniProt Q9UIB8)					-0.117			-0.036				0.084		0.169		-0.182		0.234		
CAD (UniProt H7BZB3)								0.124												
CPNE5 (UniProt Q9HCH3)					-0.077															
CDK19 (UniProt Q9BWU1)		-0.266	0.297	0.338	-0.01	-0.054	0.112	-0.135	-0.093	-0.265	0.327	0.16	-0.089	0.101	-0.045	-0.131	-0.018	-0.085	-0.014	0.016
CASP9 (UniProt P55211)		-0.013	-0.136	0	-0.276	-0.004		-0.234		0.05		-0.057	0.054	-0.075	0.003	0.059	-0.111	-0.098	0.037	0.045
CD68 (UniProt P34810)	-0.091						-0.003		-0.106		0.07					0.039		-0.33		
COMMD3-BMI1 (UniProt R4GMX3)		-0.109	-0.02	0.046	0.141			0.076				-0.012			0.435	0.003		-0.062	-0.032	0.109
CLCN5 isoform 2 (UniProt P51795)		-0.176	0.014	-0.063	0.041	-0.061				0.045			-0.114	-0.177			0.004		0.048	0.062
CDCA2 (UniProt Q69YH5)		0.164	-0.114	0.042	0.159	-0.215	-0.256	-0.096	-0.003	-0.27	0.133	0.035	0.243		0.182	-0.034	0.037	-0.11	-0.065	0
C19orf54 (UniProt Q5BKX5)					0.03	0.14		0.004		-0.09		-0.05	-0.121	-0.175	0.013	0.098	0.086	-0.111	0.007	-0.064
